In the supplement of paper PMC12632987:
Over roughly 4,500 sequences, “median log2 fold change of GCK-ALFA target abundance (FLAG IP / Myc IP barcode read proportion)” has its median near 0.078; the lowest 2% begin near -0.6. The full list was thinned out, with the lowest values kept by preference.

B1: GBRAP_125_3136 (protein)
chain: KRAALLALAEALARAMGFSEEEIAEIRRLAEAHDPAQTIVAIFLAAGAEEAAELAAEVLDKLSEEEIAALRALAEAARDLPLEEAVARLLAALKEAKAKL
B2: GBRAP_52_6252 (protein)
chain: MRARLRADAREILELVKEGREEEARRLAREIAETYNEEELRLFIDEFAALAAEAPKEDIDDVWRAAEILAEALEEAGWEEVLVDDALARTAAALVKVEAK
B3: GBRAP_184_5187 (protein)
chain: MVVEEELEIEDVAEARAKIAAIGERIAGKKAKLRVIVKAKKITVEIARTIMEGLGAIKAAGNATDITVELVGEMSEEVIDTAVELAKKAGIRVVIAMSEE
B4: GBRAP_11_2656 (protein)
chain: KKEAYKKAAELAEEAAKALQKLIEEGVDDEELIEKLRKLIEELKKLAEEELDEADKKEVEVVVELFEEFLADEENRLQLAEELLAGLRVLAGNFQLKADE
B5: GBRAP_84_7007 (protein)
chain: SREQEILEITNKILEKGSIELKKKLLTYLILKNENKAATLALNYLLEEDPEAAVEALDEATEAYEEGKEEEVRKELLELAKKEGEEVYALVEELLELIDE
B6: GBRAP_84_7005 (protein)
chain: SREEEIVEITAEILEKASIETKALLLTYLILKNANKAATLALNDLLEEDPEAAVEALDRATEAYEEGKEEEVEKELLEKAKEEGEELAELVERLLELLKE
B7: GBRAP_84_7006 (protein)
chain: EREEEIVKLTKEILEKGSIELKALLLTYLILKNENKAATLALNDLLKEDPEAAVEALDRATEAYEEGKEEEVEKELKEKAKKEGKEVAELVEKLIKLLEE
B8: GBRAP_166_4935 (protein)
chain: SLEKIYEETKKKVIELAKKALTADEEERIDLAIEIEELLKEAKEKGLTPEQLKEILLEALKELEEDPEVAEFLLRMILAASEMDEELQDVILEALEEFKK
B9: GBRAP_128_3437 (protein)
chain: AQEELLQEALELLDEIVESDVETAAELAKQLAELLGQLDEESRDEVVEYFEEKAKELTEEKLEAVADALREQVPQLDADTANAVNEMIVILGEQILELEE
B10: GBRAP_160_4322 (protein)
chain: KEELEELEKRIKEIAEEAKKMIKGQSAEEKITIVKVALGDIILEVESNPAVSDELEDKVAEIADAAEAYLDAHPDLSEEEVIALLEEAVKKILELIKEEK
B11: GBRAP_137_3640 (protein)
chain: MKVTIRVERHEDLVEITITVDDPEKAEEVAELITDLAVAHGALAISVEIKEDGTLEAVIWVPVERAEALIAAIVDALQSKFGATVTVEDLDTGEVRTYTP
B12: GBRAP_184_5202 (protein)
chain: AIVERTIEFENEEELKEKLKELLEELKGFKGTVYIHVEAPEITEEMAKLLIEFVKEIKENGYATEIIVDIEGEVSEEVRDLLLDEFAKIGAKVVIALSEE
B13: GBRAP_11_2682 (protein)
chain: RKEALERAAELAERAAELAERLLEEGVDNEELLEELRRALEELRRLVKEHLDEAHRTLVEIAEEELEEALADPENAAAHIERLLAAARVLRYNLEEELEE
B14: GBRAP_125_3139 (protein)
chain: MKAELLALAEALARALGYSEEEIAELRRLGEAHDPAQTIIAILLAEGFEELAELAREVLPKLTPEEIAELRALAESLRDKSREELRAALLAKLKELKAKQ
B15: GBRAP_128_3300 (protein)
chain: MDPALRAEVEALVETIRTGDPAARRAAAEALAALMGSVNDEDAEAIADIIEAAIPELSAEALEILADVLDAARPQLTPEKAALAADVASAALLAAEELAE
B16: GBRAP_52_6059 (protein)
chain: MEERIEELARRIAEAIAAGDLERALELLRRAIKELSVEEIRRMLELAAERVAKLGEEAHERFVELLEEAEELMKEAGISEEEAELIVGDAEAALARAVAA
B17: GBRAP_52_6154 (protein)
chain: MEERAREYAERFVAAVKAGDEEEARAIMEEIAATLDDEEIALFLEHVAELVAGLSPEDRERVVEAVLEFEDIAEAAGHDPELLSYHTARVAGAAYAALQA
B18: GBRAP_52_6153 (protein)
chain: ARERAREYAEAFVAAVKAGDEERARAIMEEIAATLNDEEIELFLEEVARLVEGLTPEERERVVEAVLEFEDIAVAAGHDEELLSYHTARVAGAAYDALQK
B19: GBRAP_52_6151 (protein)
chain: AAARAAAYAREFVAAVRAGDEEKARAIMKEIAATLDDEEIALFLREVARLVAGLSPEDRERVVEAVLEFEDIAVAAGHDEDILSYETARVAGAAYEALQR

Target: GABARAP, O95166
Assay: median log2 fold change of GCK-ALFA target abundance (FLAG IP / Myc IP barcode read proportion) (log2 ratio); each designed protein is fused to an ALFA-tag nanobody in HEK293 cells to bring the named protein to FLAG-tagged glucokinase (GCK); Myc marks an untargeted standard; higher = target protein stabilised (more abundant)
Settings: target protein: 3xFLAG-MCP-GCK-ALFA reporter; HEK293 landing pad (RPLP)
Outline: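 HEK293 landing-pad cells received a recombined binder library fused to the ALFA nanobody and were induced with 2 μg mL^−1 doxycycline, then transfected with a plasmid encoding a FLAG-tagged target and a Myc-tagged standard. Lysates were collected after 48 h for anti-FLAG and anti-Myc immunoprecipitation, and the circular RNA barcodes were reverse transcribed, amplified and sequenced. Target abundance for each binder is the median log2 ratio of FLAG to Myc barcode read proportions. Barcodes had to reach a proportion of at least 10^−7 in both replicates, each binder needed at least 3 barcodes per replicate, a pseudocount of 10^−6 was applied, and the two replicates were pooled.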

Chain of GABARAP, O95166 (O95166 whole entry, the tested form may be a part): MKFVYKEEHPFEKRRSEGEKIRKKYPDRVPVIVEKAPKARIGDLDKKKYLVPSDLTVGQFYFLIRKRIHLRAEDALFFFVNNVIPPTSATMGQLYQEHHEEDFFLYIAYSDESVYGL

Row | Binder | median log2 fold change
1 | B1 | -0.351
2 | B2 | -0.272
3 | B3 | 0.57
4 | B4 | 0.336
5 | B5 | -0.316
6 | B6 | -0.259
7 | B7 | -0.666
8 | B8 | 0.184
9 | B9 | -0.0498
10 | B10 | 0.161
11 | B11 | -0.0441
12 | B12 | -0.159
13 | B13 | -0.882
14 | B14 | 0.207
15 | B15 | -0.00271
16 | B16 | 0.0176
17 | B17 | 0.0811
18 | B18 | -0.742
19 | B19 | 0.0301
